About 1,500 (3.8%) of roughly 39,000 compounds were called active. The sample as a whole holds a higher share of actives than the screen did.
What follows are compounds tested on HSkMC (human skeletal muscle cells) (assay: cytotoxicity call (relative viability < 0.9)). Settings: 10 µM.

Row | SMILES | cytotoxicity call
1 | C[C@@H]1CN([C@H](C)CO)C(=O)c2ccccc2-c2ccccc2CO[C@@H]1CN(C)C(=O)Nc1cccc(Cl)c1Cl | inactive
2 | Cc1noc(C)c1NC(=O)N(C)C[C@@H]1Oc2ccc(NC(=O)CCCN(C)C)cc2C(=O)N([C@@H](C)CO)C[C@H]1C | inactive
3 | Cc1ccc(S(=O)(=O)Nc2cccc3c2O[C@@H](CN(C)S(C)(=O)=O)[C@@H](C)CN([C@H](C)CO)C3=O)cc1 | inactive
4 | COc1ccc(CN(C)C[C@H]2OCCCC[C@@H](C)Oc3ccc(NC(=O)Nc4ccc(C(F)(F)F)cc4)cc3C(=O)N([C@H](C)CO)C[C@H]2C)cc1 | active
5 | C[C@@H]1CCCCO[C@@H](CN(C)Cc2ccc3c(c2)OCO3)[C@H](C)CN([C@H](C)CO)C(=O)c2cc(NC(=O)Nc3ccc(C(F)(F)F)cc3)ccc2O1 | active
6 | NCc1ccccc1-c1ccsc1 | inactive
7 | Cn1cnc(CCNC(=O)C[C@H]2CC[C@@H]3[C@H](COC[C@H](O)CN3C(=O)Nc3ccc(Cl)cc3)O2)c1 | inactive
8 | C[C@@H]1CN([C@H](C)CO)C(=O)c2cc(NC(=O)Nc3ccccc3)ccc2O[C@H]1CN(C)S(=O)(=O)c1cn(C)cn1 | inactive
9 | C[C@@H]1CN([C@H](C)CO)S(=O)(=O)c2ccc(C#CCN(C)C)cc2O[C@@H]1CN(C)Cc1ccccc1F | inactive
10 | C[C@H]1CN([C@@H](C)CO)C(=O)Cc2cc(NS(=O)(=O)c3ccc(F)cc3)ccc2O[C@H]1CN(C)Cc1ccc(Cl)c(Cl)c1 | inactive
11 | C[C@H]1CCCCO[C@H](CN(C)CC2CCCCC2)[C@@H](C)CN([C@@H](C)CO)C(=O)c2cc(NC(=O)Nc3ccccc3)ccc2O1 | inactive
12 | COc1ccc(CN(C)C[C@@H]2Oc3c(NC(=O)c4cc(C)nn4C)cccc3C(=O)N([C@H](C)CO)C[C@H]2C)cc1 | inactive
13 | Cn1cnc(S(=O)(=O)N2C[C@H](O)COC[C@@H]3O[C@H](CC(=O)NCc4cc(F)cc(F)c4)CC[C@H]32)c1 | inactive
14 | CO[C@@H]1CN(C)C(=O)c2cc(NS(C)(=O)=O)ccc2OC[C@@H](C)N(C(=O)C2CCOCC2)C[C@@H]1C | inactive
15 | COCC#Cc1cnc2c(c1)C(=O)N([C@@H](C)CO)C[C@@H](C)[C@@H](CN(C)C(C)=O)O2 | inactive
16 | C[C@@H]1CN([C@@H](C)CO)S(=O)(=O)c2ccc(-c3ccc(C(=O)N(C)C)cc3)cc2O[C@H]1CN(C)C(=O)Cc1ccccn1 | inactive
17 | C[C@@H]1CCCCO[C@@H](CN(C)C(=O)C2CCCCC2)[C@H](C)CN([C@H](C)CO)C(=O)c2cc(NC(=O)Nc3ccc4c(c3)OCO4)ccc2O1 | inactive
18 | NC(=O)[C@H]1CCCCN1 | inactive
19 | C[C@H](CO)N1C[C@H](C)[C@@H](CN(C)S(=O)(=O)c2cn(C)cn2)Oc2ccc(NC(=O)Cn3cnnn3)cc2C1=O | inactive
20 | CCCCc1oc2ccccc2c1C(=O)c1cc(I)c(OCCN(CC)CC)c(I)c1 | active
21 | C(=N\c1ccccc1)/c1ccc(Oc2ccccc2)cc1 | inactive

Row | SMILES | cytotoxicity call
22 | COc1ccc(NC(=O)N(C)C[C@H]2Oc3ccc(NS(=O)(=O)c4c(C)noc4C)cc3C(=O)N([C@H](C)CO)C[C@H]2C)cc1 | inactive
23 | C[C@@H]1CCCCO[C@@H](CN(C)CC2CCCCC2)[C@@H](C)CN([C@H](C)CO)C(=O)c2cc(NC(=O)NC3CCCCC3)ccc2O1 | inactive
24 | COc1ccc(S(=O)(=O)Nc2ccc3c(c2)C(=O)N([C@@H](C)CO)C[C@H](C)[C@@H](CN(C)S(=O)(=O)c2cccs2)O3)cc1 | inactive
25 | CO[C@@H]1CN(C)C(=O)c2cc(NC(=O)NC3CCCCC3)ccc2OC[C@H](C)N(CCc2ccccc2)C[C@H]1C | inactive
26 | Cn1cnc(S(=O)(=O)N[C@H]2CC[C@@H](CC(=O)N3CCN(c4ccccc4)CC3)O[C@H]2CO)c1 | inactive
27 | C[C@H]1CN([C@@H](C)CO)C(=O)c2cc(NC(=O)Nc3ccc(C(F)(F)F)cc3)ccc2O[C@H]1CN(C)Cc1ccc2c(c1)OCO2 | inactive
28 | C[C@@H]1CN([C@@H](C)CO)C(=O)c2c(c3ccccc3n2C)-c2ccccc2CO[C@@H]1CN(C)Cc1ccccc1C(F)(F)F | active
29 | Cc1ccc(S(=O)(=O)Nc2ccc3c(c2)C(=O)N([C@H](C)CO)C[C@@H](C)[C@H](CN(C)Cc2ccccc2)OCCCC[C@@H](C)O3)cc1 | inactive
30 | O=C(O)[C@H]1C[C@@H](CP(=O)(O)O)CCN1 | inactive
31 | CCCCn1c(SCC(N)=O)nc2c1c(=O)n(C)c(=O)n2C | inactive
32 | C[C@H](CO)N1C[C@H](C)[C@@H](CN(C)C(=O)C2CCCCC2)OCCCC[C@H](C)Oc2ccc(NC(=O)Cc3ccccc3)cc2C1=O | inactive
33 | Cc1cc(C)n([C@@H](C)CN)n1 | inactive
34 | C[C@@H]1CN([C@@H](C)CO)C(=O)c2cc(NC(=O)Nc3ccccc3)ccc2O[C@@H](C)CCCCO[C@H]1CN(C)C(=O)Nc1cccc2ccccc12 | inactive
35 | C[C@@H]1CN([C@@H](C)CO)C(=O)c2cccc(NC(=O)Nc3ccc(C(F)(F)F)cc3)c2O[C@@H]1CN(C)Cc1ccc(Cl)c(Cl)c1 | active
36 | C[C@@H]1CN([C@@H](C)CO)C(=O)c2cc(NC(=O)Cc3cn(C)c4ccccc34)ccc2O[C@@H]1CN(C)Cc1ccc(Cl)c(Cl)c1 | active
37 | CCCc1cc(=O)n2ncnc2[nH]1 | inactive
38 | C[C@H]1[C@@H](O)[C@@H](C)\C=C/C=C\C=C/C=C\C=C/C=C\C=C/[C@@H](O[C@H]2O[C@H](C)[C@@H](O)[C@H](N)[C@@H]2O)C[C@H]2O[C@](O)(C[C@@H](O)C[C@@H](O)[C@@H](O)CC[C@@H](O)C[C@@H](O)CC(=O)O[C@H]1C)C[C@@H](O)[C@@H]2C(=O)O | inactive
39 | C[C@@H]1CN([C@@H](C)CO)C(=O)c2cccc(NC(=O)c3ccc(-c4nccs4)cc3)c2O[C@@H]1CN(C)Cc1ccc(C(=O)O)cc1 | inactive
40 | C[C@H]1CCCCO[C@H](CN(C)C(=O)Nc2ccccc2)[C@@H](C)CN([C@@H](C)CO)C(=O)c2cc(NC(=O)CCC(F)(F)F)ccc2O1 | inactive
41 | COC12C(COC(N)=O)C3=C(C(=O)C(C)=C(N)C3=O)N1CC1NC12 (configuration not stated) | inactive
42 | COc1ccc2c3c(n(c2c1)C)[C@H](CO)N(C[C@]13CN(C1)S(=O)(=O)c1cn(cn1)C)C(=O)Nc1ccc(cc1)F | inactive

Row | SMILES | cytotoxicity call
43 | COc1cc(CN2CCC(C(=O)N[C@@H](c3ccc(F)cc3)c3ccc4ccccc4n3)CC2)cc(OC)c1 | inactive
44 | C[C@H]1CCCCO[C@@H](CN(C)Cc2ccc3c(c2)OCO3)[C@@H](C)CN([C@@H](C)CO)C(=O)c2cc(NC(=O)Nc3ccc(C(F)(F)F)cc3)ccc2O1 | active
45 | O=C1c2ccncc2C(=O)N1CO | inactive
46 | COc1ccc(NC(=O)N(C)C[C@@H]2Oc3c(NC(=O)Nc4cccc5ccccc45)cccc3C(=O)N([C@@H](C)CO)C[C@@H]2C)cc1 | inactive
47 | COc1ccc(CN(C)C[C@H]2OCCCC[C@H](C)Oc3ccc(NC(=O)Nc4ccc(C(F)(F)F)cc4)cc3C(=O)N([C@@H](C)CO)C[C@H]2C)cc1 | active
48 | COc1ccccc1-c1ccc2c(c1)O[C@@H](CN(C)S(=O)(=O)c1ccccc1)[C@H](C)CN([C@@H](C)CO)S2(=O)=O | inactive
49 | O=C(C[C@H]1C=C[C@H](NC(=O)CN2CCOCC2)[C@@H](CO)O1)NC1CCCCC1 | inactive
50 | O=C(CN1CCOCC1)NCC[C@@H]1CC[C@@H](NC(=O)Cc2ccccn2)[C@H](CO)O1 | inactive
51 | C[C@@H]1CN([C@@H](C)CO)C(=O)c2ccccc2-c2ccccc2CO[C@H]1CN(C)S(=O)(=O)c1ccc(C(F)(F)F)cc1 | inactive
52 | c1ccc(CCNc2ccnc3cc4ccccc4cc23)cc1 | active
53 | C[C@H](CO)N1C[C@H](C)[C@H](CN(C)S(=O)(=O)c2ccc(C(F)(F)F)cc2)OCc2ccccc2-c2c(n(C)c3ccccc23)C1=O | inactive
54 | COc1ccc(S(=O)(=O)N(C)C[C@@H]2Oc3ccc(NS(C)(=O)=O)cc3CC(=O)N([C@@H](C)CO)C[C@H]2C)cc1 | inactive
55 | CO[C@@H]1CN(C)C(=O)c2cc(NS(=O)(=O)CC(F)(F)F)ccc2OC[C@@H](C)N(Cc2cccnc2)C[C@@H]1C | inactive
56 | C[C@H](CO)N1C[C@H](C)[C@H](CN(C)S(=O)(=O)c2ccc(Cl)cc2)Oc2c(NC(=O)c3ccc(-c4nccs4)cc3)cccc2C1=O | inactive
57 | O=c1n(-c2ccc(F)cc2)nc2n1CCCN2 | inactive
58 | C[C@@H]1CN([C@H](C)CO)C(=O)Cc2cc(NC(=O)Nc3ccc4c(c3)OCO4)ccc2O[C@@H]1CN(C)C(=O)Nc1cccc2ccccc12 | inactive
59 | C=CCC[C@H](Cc1ccc(F)cc1)C(=O)O[C@@H](CNC(=O)[C@@H](CC=C)CC(=O)N[C@H](CO)Cc1ccccc1)c1ccccc1 | active
60 | Oc1c(Cl)cc(Cl)cc1Sc1cc(Cl)cc(Cl)c1O | active
61 | O=C(C[C@H]1CC[C@H]2[C@@H](COC[C@@H](O)CN2S(=O)(=O)c2ccc(Oc3ccccc3)cc2)O1)NCCN1CCCCC1 | inactive
62 | COc1ccc(S(=O)(=O)Nc2ccc3c(c2)C(=O)N([C@@H](C)CO)C[C@@H](C)[C@@H](CN(C)S(C)(=O)=O)O3)cc1 | inactive

— the antibiotic and cytotoxicity screens of Wong et al. (2023)
